From PubChem
Sampled rows, rich in hits. Any-hit rate of the full collection: about 8%.
KB-V1 cytotox = KB-V1 MDR subline cytotoxicity. KB-V1 MDR cells viability, CellTiter-Glo, 72 h. Potency, µM (series often up to 46.1 µM), hits mostly cytotoxic. 400,000 tested, 3.4% active; further: on the % scale 0 is the no-effect control and ±100 the full control effect; nearly all actives have a fitted effect of over 60% in size
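qHTS viability screen in drug-selected KB-V1 MDR cells: 72 h compound treatment at 37 degrees C, ATP luminescence end point.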
MCF10A rerep = induces DNA re-replication in MCF 10a normal breast cells; MCF 10A DNA re-replication, Hoechst nuclear intensity, 48 h; Potency, µM (doses to about 46.1 µM), for the others: top-dose activity, positive = re-replication, most hits filed as activators; 350,000 tested, 2.9% active; further: % of control where 0% means no effect; nearly all actives have a fitted effect of over 50% in size
SW480 rereplic = DNA re-replication induction in SW480 cells. SW480 DNA re-replication, Hoechst DNA content imaging, 48 h. Potency, µM (series often up to 46.1 µM), for inactives: at the highest dose re-replication activation, hits mostly activators. 340,000 tested, 1.8% active. AID 624297; further: % of control where 0% means no effect; nearly all actives have a fitted effect of over 55% in size
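Compounds, transferred as 23 nL by pin tool, were incubated with cells for 48 hr; DNA content per nucleus was then quantified by Hoechst staining and fluorescence plate imaging.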
KB-3-1 tox = KB-3-1 parental cell cytotoxicity | KB-3-1 viability, CellTiter-Glo ATP luminescence, 72 h | Potency, µM (highest dose often 46.1 µM), most hits filed as cytotoxic | 400,000 tested, 1.4% active | AID 1347075; further: on the % scale 0 is the no-effect control and ±100 the full control effect; nearly all actives have a fitted effect of over 60% in size
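Cells are dispensed, compounds pinned in, plates held at 37 °C for 72 h, then CellTiter-Glo is added and luminescence read after 10 minutes. Cell line: parental KB-3-1 in phenol-red-free DMEM, 10% FBS.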
HT1080 IDH1KD tx = toxicity to HT-1080 IDH1 knockdown cells (counter line); 360,000 tested, 2% active; Potency, µM (titrated, usually from 46.1 µM), for inactives: at the highest dose activity, negative = toxicity, usual class: cytotoxic; HT-1080 IDH1 knockdown viability, ATP luminescence, 48 h; AID 686971;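 further: 0% = DMSO wells and -100% = cell-free medium wells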
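Using the IDH1-knockdown HT-1080 line run in the same batch and compound series as the NT line, viability after 48 h at 37 °C was determined by CellTiter-Glo luminescence and expressed as % activity.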
HT1080-NT tox = kills 2HG-producing HT-1080-NT fibrosarcoma cells; HT-1080-NT fibrosarcoma viability, CellTiter-Glo ATP luminescence, 48 h; Potency, µM (highest dose often 46.1 µM), without a hit: at the top dose activity, negative = less viability, usual class: cytotoxic; 360,000 tested, 1.6% active;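 further: NT is the 2HG producing partner of a matched IDH1 knockdown line; 0% = DMSO-treated cells and -100% = media-only wells without cells; nearly all actives have a fitted effect of over 55% in size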
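A 48-hour cytotoxicity screen used HT-1080-NT cells plated 2 hours before compound delivery. ATP-based CellTiter-Glo luminescence measured viability, normalized to DMSO and no-cell controls.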
Active calls of the source: *; ! = not confirmed by another sample; [ ] = dose if it differs, or a comment. The call rests on the fitted dose curve; in most records, active means well fitted curve in the direction sought with a large enough effect; inconclusive means small, poorly fitted or top-dose-only effect, or another doubt; inactive means no such curve, though single readings can be large; an effect the other way counts as inactive or inconclusive. Potency means the concentration at half of the fitted maximal effect.

`CCc1ccc(OCC(=O)Nc2ccncc2)c(Br)c1` gave KB-V1 cytotox 9.2µM*, MCF10A rerep inconclusive, SW480 rereplic inconclusive, KB-3-1 tox inconclusive, HT1080 IDH1KD tx inconclusive and HT1080-NT tox inconclusive.
For CC(Oc1ccccc1)C(=O)N[C@@H]1C(=O)N2C(C(=O)OCC3CCCCC3)C(C)(C)S[C@H]12 (stereo not given in full) the results were KB-V1 cytotox inconclusive and KB-3-1 tox inactive.
For CC1CCC(NC(=O)c2ccc(COc3ccccc3)o2)CC1 (stereo not given) the results were KB-V1 cytotox inactive, MCF10A rerep 4%, SW480 rereplic inconclusive, KB-3-1 tox inactive, HT1080 IDH1KD tx -8% and HT1080-NT tox -12%.
Cc1ccc(N(CC(=O)NCCSc2nc3ccccc3s2)S(=O)(=O)c2ccccc2)c(C)c1 was read as KB-V1 cytotox 8.2µM*, MCF10A rerep 7%, SW480 rereplic 18%, KB-3-1 tox inconclusive, HT1080 IDH1KD tx -20% and HT1080-NT tox -7%.
COc1ccccc1CNC(=O)CCC(=O)N1CC2CCCN2c2ccccc21 (stereo not given) was read as KB-V1 cytotox inactive and KB-3-1 tox inactive.
Screening COc1ccc(NC(=O)c2cc(SC)ccc2Cl)cc1 returned KB-V1 cytotox 15µM*, MCF10A rerep 23%, SW480 rereplic 5%, KB-3-1 tox inactive, HT1080 IDH1KD tx -25% and HT1080-NT tox -11%.
Screening O=C1c2ccccc2C(=O)c2c1cccc2N1CCCC1 returned KB-V1 cytotox 15µM*, MCF10A rerep -1%, SW480 rereplic -19%, KB-3-1 tox inactive, HT1080 IDH1KD tx -17% and HT1080-NT tox -15%.
For CCOC(=O)c1cc2c(=O)n3ccccc3nc2n(Cc2ccc(Cl)cc2)c1=N the results were KB-V1 cytotox inactive, MCF10A rerep 1.6µM*, SW480 rereplic 2.1µM*, KB-3-1 tox inactive, HT1080 IDH1KD tx 3% and HT1080-NT tox -1%.
For COc1cccc2cc(-c3nc(Nc4cccc(C)c4)sc3C)c(=O)oc12 the results were KB-V1 cytotox inactive and KB-3-1 tox inactive.
Cc1ccc2cc3c(NC(=O)c4ccco4)nn(CC(C)C)c3nc2c1 was read as KB-V1 cytotox inconclusive, MCF10A rerep inconclusive, SW480 rereplic 9.2µM*, KB-3-1 tox inactive, HT1080 IDH1KD tx 1% and HT1080-NT tox 3%.
Clc1ccc(CSc2nnc(-c3c[nH]c4ccccc34)o2)cc1 was read as KB-V1 cytotox inconclusive, MCF10A rerep 21µM*, SW480 rereplic 1%, KB-3-1 tox inactive, HT1080 IDH1KD tx inconclusive and HT1080-NT tox inconclusive.
For COC1=Nc2ccccc2N2CCN=C12 the results were KB-V1 cytotox inactive, KB-3-1 tox inactive, HT1080 IDH1KD tx inconclusive and HT1080-NT tox -1%.
`CSc1nc2ncc(-c3ccsc3)c(N)n2n1` gave KB-V1 cytotox inactive, MCF10A rerep -1%, SW480 rereplic -1%, KB-3-1 tox inactive, HT1080 IDH1KD tx 0% and HT1080-NT tox 3%.
CCOC(=O)c1c(-c2ccc(C)cc2)csc1NC(=O)C1CCCO1 (stereo not given) was read as KB-V1 cytotox inactive, MCF10A rerep 13µM*, SW480 rereplic 2%, KB-3-1 tox inactive, HT1080 IDH1KD tx 3% and HT1080-NT tox 17%.
`O=C(c1cnc2c(c1)COc1ccccc1-2)c1ccccc1O` gave KB-V1 cytotox inactive and KB-3-1 tox inconclusive.
`O=C(NCc1ccccc1)c1cccc2c1C(=O)c1ccc(/C=C/c3ccccc3)cc1S2(=O)=O` gave KB-V1 cytotox inactive, MCF10A rerep 18µM*, SW480 rereplic 23µM*, KB-3-1 tox inactive, HT1080 IDH1KD tx -21% and HT1080-NT tox inconclusive.
Screening O=C(CSc1nnc(-c2cccs2)o1)Oc1ccccc1Cl returned KB-V1 cytotox inconclusive and KB-3-1 tox inactive.
CCOC(=O)c1ccc(-n2ccnc2)c(NC(=O)c2ccc(Cl)cc2)c1 was read as KB-V1 cytotox 15µM*, MCF10A rerep 4%, SW480 rereplic -70%, KB-3-1 tox inactive, HT1080 IDH1KD tx 1% and HT1080-NT tox 2%.
Screening N=c1n(CCN2CCCCC2)c2ccccc2n1CC(O)COc1ccccc1 (stereo not given) returned KB-V1 cytotox inactive, MCF10A rerep 8%, SW480 rereplic inconclusive, KB-3-1 tox inconclusive, HT1080 IDH1KD tx inconclusive and HT1080-NT tox 15µM*.
Screening CCOCCCn1c(=NC(=O)c2cccs2)c(C#N)cc2c(=O)n3ccccc3nc21 returned KB-V1 cytotox inactive, MCF10A rerep inconclusive, SW480 rereplic 12µM*, KB-3-1 tox inactive, HT1080 IDH1KD tx 1% and HT1080-NT tox 16%.
`CCCCOCCCNc1ncnc2c1[nH]c1ccccc12` gave KB-V1 cytotox 1.6µM*, MCF10A rerep inconclusive, SW480 rereplic inconclusive, KB-3-1 tox 2.6µM*, HT1080 IDH1KD tx 18µM* and HT1080-NT tox 13µM*.
`O=C(Nc1cccc(-c2csc(-c3ccccc3)n2)c1)c1cccs1` gave KB-V1 cytotox 15µM*, MCF10A rerep 13%, SW480 rereplic -1%, KB-3-1 tox inactive, HT1080 IDH1KD tx -24% and HT1080-NT tox inconclusive.
`Cc1cccn2c(=O)c3cc(C(=O)NCc4cccnc4)c(=N)n(C(C)C)c3nc12` gave KB-V1 cytotox inactive, MCF10A rerep inconclusive, SW480 rereplic inconclusive, KB-3-1 tox inactive, HT1080 IDH1KD tx -4% and HT1080-NT tox -1%.
Screening CC1=C(C(=O)Nc2ccc(Cl)cc2)C(c2cccs2)n2nc(SCc3cccc(Cl)c3)nc2N1 (stereo not given) returned KB-V1 cytotox inconclusive and KB-3-1 tox inactive.
For O=C(Nc1ncc(Cc2cccc([N+](=O)[O-])c2)s1)c1ccco1 the results were KB-V1 cytotox inactive, MCF10A rerep inconclusive, SW480 rereplic -1%, KB-3-1 tox 5.8µM*, HT1080 IDH1KD tx 4.6µM* and HT1080-NT tox inconclusive.
